Screens: PubChem, Broad Institute
A selection follows.
aSyn 5UTR act = Activators via SNCA 5'UTR binding, MLPCN; alpha-synuclein 5'UTR reporter, activators screen; AID 1814, 2009; activity score, % (tested at 7.5 µM), hits read low; hit rate 7.1% among 300,000; in the data active = activity score below about -60%
The depositor's hits bear a star.

SMILES | aSyn 5UTR act
Brc1ccc(-c2noc(CCc3ccccc3)n2)cc1 | -84.4*
Cc1csc(NC(=O)CSc2ccccc2F)n1 | -87.5*
COC(=O)c1ccc2nc(Nc3nc4ccc(F)cc4s3)sc2c1 | 75.1
Cc1nc(S(=O)(=O)NC2CCCCC2)c(C#N)c(C)c1Cl | -90.6*
Cc1ccc(-c2nnc3c(C(F)(F)F)nc4ccccc4n23)cc1 | 70.6
Cc1cc2oc(C(=O)Nc3cccnc3)c(C)c2cc1C | -114.4*
Cc1occc1C(=O)NCCc1ccc(Cl)cc1 | -124.6*
CN(Cc1ccsc1)C(=O)CCc1nnc(CCCc2ccccc2)o1 | -118.6*
CCN(CC)CCOC(=O)c1ccc(NC(=O)CCCN2C(=O)S/C(=C/c3ccc(OC)cc3)C2=S)cc1 | 96.5
Nc1nnc(-c2cc3ccccc3oc2=O)s1 | -115.8*
Cc1ccc(C(=O)Nc2nc(C)c(C(=O)N(C)C)s2)o1 | -76.8*
Cc1nc(N)sc1C(=O)N/N=C/c1c[nH]c2ccccc12 | -79.4*
CSc1nn(-c2ccc(C(=O)OCC(=O)NC(=O)NC(C)C)cc2)c(=S)s1 | -69.3*
COc1ccc(-c2nc3ccc([N+](=O)[O-])cc3o2)cc1 | -192.1*
COc1ccc2nc(Nc3ccc4c(c3)OCO4)sc2c1 | -159.8*
Cc1sc(NC(=O)CS(=O)(=O)c2ccccc2)c(C#N)c1C | -87.4*
COC(=O)Nc1nc2ccc(C(=O)c3ccc(F)cc3)cc2[nH]1 | 99.2
N#C/C(=C\c1ccc(Cl)cc1)c1nc(-c2ccco2)cs1 | -66.0*
CC(C)NC(=O)c1ccc2c3n(nc2c1)-c1ccc(Cl)cc1CO3 | -176.0*
Cc1ccc(CSc2nnc(SCC(=O)N/N=C/C=C/c3ccccc3[N+](=O)[O-])s2)cc1 | 89.3
O=C(Nc1ccc2oc(-c3ccccc3)nc2c1)c1cccnc1 | -160.7*
COC(=O)c1ccc(N2CCCCC2)c(N)c1 | -91.9*
CN(C)CCN(C(=O)c1ccc2c(c1)OCCO2)c1nc2cc3c(cc2s1)OCO3 | -76.9*
CSc1ccc(C2N=C(c3ccccc3)NO2)cc1 (stereo unspecified) | -127.9*
CCC(=O)Nc1c(C(=O)Nc2ccc3c(c2)OCCO3)oc2ccccc12 | -142.9*
SMILES | aSyn 5UTR act
CCCn1nnc(NC(=O)c2ccc(-c3cccc(Cl)c3)o2)n1 | -80.0*
Cc1nnc(SCc2ccc3c(c2)OCO3)s1 | -72.3*
Cc1ccc(-c2nn3c(C)nnc3s2)cc1N | -79.4*
Cc1ccc(NC(=O)CN2C(=O)N/C(=C/c3ccc(N4CCOCC4)cc3)C2=O)cc1 | -118.0*
Cc1cnc(NC(=O)c2ccc(-c3nc4ccccc4s3)o2)s1 | -83.7*
CN1CCN(C(c2ccc(Br)cc2)c2cc(Cl)c3cccnc3c2O)CC1 (stereo unspecified) | 67.2
CCCCCCCCn1ccc(=N)cc1 | 61.9
Brc1ccc(/C=N/Nc2ccc3ccccc3n2)cc1 | -187.4*
COC(=O)c1ccc(/C=N/Nc2nc(C)c(C)s2)cc1 | -187.7*
O=C(CSc1ncc(-c2ccc(F)cc2)n1Cc1ccco1)Nc1ccc2c(c1)OCO2 | -150.5*
COc1cc(Cl)ccc1OCc1cc(C(=O)NC(C)Cc2cnccn2)no1 (stereo unspecified) | -145.2*
CSc1ccc(N=Nc2c(C)[nH]n(C)c2=O)cc1 | -62.1*
C/C(=N\NC(=O)c1c[nH]c2ccccc12)c1ccco1 | -173.8*
c1ccc(Cn2ccc(-c3cnc(-c4ccccc4)s3)n2)cc1 | -105.6*
CC(=O)Nc1ccc(NC(=O)c2ccccc2F)cc1 | -81.4*
Cc1cc(C(=O)COC(=O)c2cccn2C)c(C)n1Cc1ccco1 | 76.9
CCOc1ccc(NC(=O)c2ccc(OC)cc2)cc1 | -114.0*
Cc1ccc(SCc2nc3ccccc3[nH]2)cc1 | -128.0*
Cc1cc2nc(-c3ccc(SCC(=O)N4CCN(C(=O)c5ccco5)CC4)nc3)[nH]c2cc1C | -87.6*
CCc1ccc(O)c(N=Cc2ccccc2O)c1 | -69.6*
Cn1cc(C(=O)N/N=C/c2cccs2)c2ccccc21 | -181.0*
CCC(NC(=O)c1cc(COc2ccc(OC)cc2Cl)on1)c1ccncc1 (stereo unspecified) | -70.7*
C=CCN1N=C(/C=C/c2ccc(C)cc2)CCC1=O | -88.6*
Clc1ccc(-c2noc(CCCc3ccccc3)n2)cc1 | -97.3*
N#C/C(C(=O)N1CCOCC1)=C1\Nc2ccccc2S1 | -65.4*
SMILES | aSyn 5UTR act
Cc1cc(Nc2ccc(C)c(Cl)c2)nc(N2CCOCC2)n1 | -69.9*
CC(C)(C)C(=O)Cn1ncc(Br)c(Br)c1=O | -91.9*
O=C(CC(=O)c1ccccc1)Nc1ccc(Cl)cc1 | -173.6*
CCOC(=O)c1cc([N+](=O)[O-])sc1NC(=O)c1ccc(S(=O)(=O)N2CC3(C)CC2CC(C)(C)C3)cc1 (stereo unspecified) | 54.5
O=C(Nc1ccc(NC(=O)c2ccccc2Cl)nc1)c1ccco1 | -102.3*
CCOC(=O)c1sc(Nc2nc3c(OC)cccc3s2)cc1C | -195.9*
COc1ccc2[nH]c3c(C)c4ccncc4c(C)c3c2c1 | 109.3
CCCCCCCCOC(=O)c1c(CSC(=N)N)n(C)c2cc(Br)c(OC(C)=O)cc12 | 41.4
Cc1ccc(C(=O)Nc2sc(C)c(-c3ccccc3)c2C(N)=O)cc1[N+](=O)[O-] | -81.1*
COc1cc2ccccc2cc1C(=O)Nc1cc(C)ccn1 | -94.3*
Cc1ccc(NC(=S)c2ccc(N(C)C)cc2)cc1 | 54.9
Cc1[nH]c2ccccc2c1/C=C(\C#N)C(=O)NC1CC1 | -80.0*
Cc1nc(NC(=O)c2ccccc2)sc1-c1csc(Nc2ccc(F)cc2)n1 | -93.9*
Cc1ccc(C(=O)N2CCN(S(=O)(=O)c3ccccc3[N+](=O)[O-])C2)cc1 | -65.3*
Nc1cc(-c2ccccc2)ccc1O | -117.7*
O=C(Nc1ccc2c(c1)CCC2)c1ccc(F)c(S(=O)(=O)N2CCOCC2)c1 | -74.3*
COc1ccc(C2=NN(CN3C(=O)C(=O)c4ccccc43)C(c3ccc(C)cc3)C2)cc1 (stereo unspecified) | -115.9*
COc1cccc(NC(=O)c2cnsn2)c1 | -97.1*
CCOc1cc(/C=C\c2[nH]c(=O)[nH]c(=O)c2[N+](=O)[O-])ccc1OC(C)CC (stereo unspecified) | -67.0*
Nc1nc(N)nc(COc2ccccc2)n1 | -106.5*
Cc1cc(C(=O)CN2C(=O)NC(CC(C)C)C2=O)c(C)n1-c1ccccc1F (stereo unspecified) | -148.4*
CCOc1ccc(NC(=O)c2[nH]c(C)c(C(C)=O)c2C)cc1 | -76.3*
CCS(=O)(=O)c1ccc2oc(Nc3ccccc3Cl)nc2c1 | -153.6*
N/C(CS(=O)(=O)c1ccccn1)=N\OC(=O)c1ccccc1Cl | -114.3*
Cc1cc(C)nc(Nc2n[nH]c(-c3ccccc3Br)n2)n1 | -115.4*
SMILES | aSyn 5UTR act
Cc1ccc(N=C(c2cccs2)N2CCOCC2)cc1 | -65.8*
C=CCc1c(C)nc(-c2ccccc2)nc1N/N=C/c1ccncc1 | -95.1*
O=C(CCSc1nc2ccccc2s1)N/N=C/c1c(O)ccc2ccccc12 | 65.9
O=C(O)c1ccccc1-c1ncc(-c2ccccc2)o1 | -136.6*
COc1ccc(COC(=O)N/N=C/c2cccs2)cc1 | -66.2*
CCN(CC)S(=O)(=O)c1ccc2c(c1)C(=NO)c1cc(S(=O)(=O)N(CC)CC)ccc1-2 | 114.9
Cn1ccnc1SCC(=O)Nc1nc2ccccc2s1 | -124.7*
Cc1cc(C(=O)COc2cccnc2[N+](=O)[O-])c(C)n1-c1ccccc1 | 99.8
